# Laboratory results published in PubChem BioAssay (Tox21).
# Inconclusive results are not listed. Where a call stands in place of a potency, no number is given. A number with no mark means an inactive call. Active and inactive are the calls of the source. Unless noted, calls come from the whole dose curve; as a rule, active = well fitted curve in the direction sought with a large enough effect in the repeat runs; inconclusive = weak or mixed curves; inactive = no such curve, though single readings can be large; an effect the other way counts as inactive or inconclusive.
# What was measured:
# [1] = qHTS assay to identify small molecule antagonists of the thyroid receptor (TR) signaling pathway - cell viability counter screen (AID 743064); note: nearly all actives have a fitted effect of over 50% in size
# Summary of the method: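 Plate GH3.TRE-Luc cells; incubate 4 h at 37 °C; add compound, then T3 to 1 nM final; incubate 23.5 h; add CellTiter-Fluor; incubate 30 min at 37 °C, 5% CO2; read fluorescence.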
# [2] = qHTS assay to identify small molecule antagonists of the thyroid receptor (TR) signaling pathway (AID 743065); note: series mostly up to about 70 µM; nearly all actives have a fitted effect of over 55% in size
# Summary of the method: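 GH3.TRE-Luc rat pituitary cells (two TREs driving luciferase) were dosed with compound, then stimulated with 1 nM T3 (final) for 23.5 h at 37 C. ONE-Glo luminescence was the read-out, with CellTiter-Fluor fluorescence as the cytotoxicity counter-screen.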
# [3] = system: thyroid hormone receptor (rat, GH3 cells); test: qHTS assay to identify small molecule agonists of the thyroid receptor (TR) signaling pathway (AID 743066; calls by dose curve)
# [4] = target: Estrogen receptor (Homo sapiens) (UniProt P03372); test: qHTS assay to identify small molecule antagonists of the estrogen receptor alpha (ER-alpha) signaling pathway (AID 743069; active = well fitted curve in the direction sought with a large enough effect in the signal ratio in the repeat runs, not every such curve was filed as active; the % refers to the signal ratio)
# Estrogen receptor (Homo sapiens), sequence (P03372 whole entry, looked up): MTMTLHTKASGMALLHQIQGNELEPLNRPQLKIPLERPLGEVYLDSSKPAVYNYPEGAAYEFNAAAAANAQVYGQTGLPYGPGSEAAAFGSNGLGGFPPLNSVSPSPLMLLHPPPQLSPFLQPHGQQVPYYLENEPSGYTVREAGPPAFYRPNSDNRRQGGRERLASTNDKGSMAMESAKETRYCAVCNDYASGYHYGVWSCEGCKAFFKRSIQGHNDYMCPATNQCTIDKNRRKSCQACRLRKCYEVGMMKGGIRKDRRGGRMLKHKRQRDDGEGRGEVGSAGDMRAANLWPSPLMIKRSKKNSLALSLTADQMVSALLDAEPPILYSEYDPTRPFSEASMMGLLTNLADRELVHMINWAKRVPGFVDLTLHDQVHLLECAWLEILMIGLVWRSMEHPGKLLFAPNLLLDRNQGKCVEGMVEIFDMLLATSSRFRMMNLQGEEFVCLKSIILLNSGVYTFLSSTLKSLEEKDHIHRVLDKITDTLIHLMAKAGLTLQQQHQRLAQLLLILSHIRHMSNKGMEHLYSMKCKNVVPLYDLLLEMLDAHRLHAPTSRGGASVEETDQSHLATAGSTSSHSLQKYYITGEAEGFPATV
# Summary of the method: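 Beta-lactamase FRET fluorescence is read after 2 hr at room temperature with LiveBLAzer B/G substrate. Before that, ER-alpha-bla HEK293 cells sit 4 hr after plating, then receive compound plus 17beta-estradiol and incubate 18 hr at 37C.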
# [5] = qHTS assay to identify small molecule antagonists of the estrogen receptor alpha (ER-alpha) signaling pathway - cell viability counter screen (AID 743074; calls by dose curve;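 note: HEK293 cells carrying ER-alpha-UAS-bla reporter stimulated with 17beta-estradiol; nearly all actives have a fitted effect of over 45% in size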)
# [6] = target: Estrogen receptor (Homo sapiens) (UniProt P03372); test: qHTS assay to identify small molecule agonists of the estrogen receptor alpha (ER-alpha) signaling pathway (AID 743075; calls by dose curve;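 note: HEK293 GripTite cells with ER-alpha and UAS-driven beta-lactamase reporter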)
# [7] = target: Estrogen receptor (Homo sapiens) (UniProt P03372); test: qHTS assay to identify small molecule agonists of the estrogen receptor alpha (ER-alpha) signaling pathway using the BG1 cell line (AID 743079); note: nearly all actives have a fitted effect of over 20% in size; note: potency is the fitted concentration of half-maximal effect
# [8] = qHTS assay to identify small molecule antagonists of the estrogen receptor alpha (ER-alpha) signaling pathway using the BG1 cell line (AID 743080; calls by dose curve;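 note: BG1 cells stimulated with 17beta-estradiol alongside compound; series mostly up to about 70 µM; nearly all actives have a fitted effect of over 25% in size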)
# Summary of the method: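 Seeding, 24 h rest, compound transfer from DMSO, 17beta-estradiol addition, 21.5 h incubation, CellTiter-Fluor (30 min, 37 C), then ONE-Glo (30 min, room temperature): this sequence was run on BG1-Luc-4E2 reporter cells.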
# [9] = qHTS assay to identify small molecule antagonists of the estrogen receptor alpha (ER-alpha) signaling pathway using the BG1 cell line - cell viability counter screen (AID 743081);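 note: compound given together with 17beta-estradiol as the ER stimulus; series mostly up to about 70 µM; nearly all actives have a fitted effect of over 45% in size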
# [10] = target: Aromatase (Homo sapiens) (UniProt P11511); test: qHTS assay to identify aromatase inhibitors (AID 743083); note: series mostly up to about 70 µM; nearly all actives have a fitted effect of over 55% in size
# Aromatase (Homo sapiens), sequence (P11511 whole entry, looked up): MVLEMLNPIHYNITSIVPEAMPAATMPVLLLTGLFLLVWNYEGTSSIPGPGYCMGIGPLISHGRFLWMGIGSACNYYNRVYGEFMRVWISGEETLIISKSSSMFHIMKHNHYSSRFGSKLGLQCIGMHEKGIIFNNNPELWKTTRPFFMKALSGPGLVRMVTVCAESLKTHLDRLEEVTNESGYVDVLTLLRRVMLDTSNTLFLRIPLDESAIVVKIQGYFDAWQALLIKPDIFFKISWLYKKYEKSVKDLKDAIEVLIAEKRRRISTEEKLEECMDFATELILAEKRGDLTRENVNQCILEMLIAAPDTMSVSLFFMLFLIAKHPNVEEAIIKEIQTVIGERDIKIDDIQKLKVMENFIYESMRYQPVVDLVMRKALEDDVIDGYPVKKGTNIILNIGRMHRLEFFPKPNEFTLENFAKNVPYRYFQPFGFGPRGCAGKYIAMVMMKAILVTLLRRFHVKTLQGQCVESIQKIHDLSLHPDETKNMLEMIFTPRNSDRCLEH
compound,measurement,setting,value
CC(C)CCCC(C)(C)O,Potency,[1],inactive
same,Potency,[2],inactive
same,outcome,[3],inactive
same,outcome,[4],inactive
same,outcome,[5],inactive
same,outcome,[6],inactive
same,Potency,[7],inactive
same,Potency,[8],inactive
same,outcome,[9],inactive
same,Potency,[10],inactive
CC(=O)NCCCCCC(=O)O,Potency,[1],inactive
same,Potency,[2],inactive
same,outcome,[3],inactive
same,outcome,[4],inactive
same,outcome,[5],inactive
same,outcome,[6],inactive
same,Potency,[7],inactive
same,Potency,[8],inactive
same,outcome,[9],inactive
same,Potency,[10],inactive
O=C1O[C@@H]2[C@@H](O)[C@H](O)O[C@@H]2[C@H]1O,Potency,[1],inactive
same,Potency,[2],inactive
same,outcome,[3],inactive
same,outcome,[4],inactive
same,outcome,[5],inactive
same,outcome,[6],inactive
same,Potency,[7],inactive
same,Potency,[8],inactive
same,outcome,[9],inactive
same,Potency,[10],inactive
O=C(O)CCSSCCC(=O)O,Potency,[1],inactive
same,Potency,[2],inactive
same,outcome,[3],inactive
same,outcome,[4],inactive
same,outcome,[5],inactive
same,outcome,[6],inactive
same,Potency,[7],inactive
same,Potency,[8],inactive
same,outcome,[9],inactive
same,Potency,[10],inactive
CCN(C)C(=O)Oc1cccc([C@H](C)N(C)C)c1,Potency,[1],inactive
same,Potency,[2],inactive
same,outcome,[3],inactive
same,outcome,[4],inactive
same,outcome,[5],inactive
same,outcome,[6],inactive
same,Potency,[7],inactive
same,Potency,[8],inactive
same,outcome,[9],inactive
same,Potency,[10],inactive
COc1ccc(S(=O)(=O)N2c3ccc(Cl)cc3[C@@](O)(c3ccccc3Cl)[C@H]2C(=O)N2CCC[C@@H]2C(N)=O)cc1OC,Potency,[1],inactive
same,Potency,[2],inactive
same,outcome,[3],inactive
same,outcome,[4],inactive
same,outcome,[5],inactive
same,outcome,[6],inactive
same,Potency,[7],inactive
same,Potency,[8],inactive
same,outcome,[9],inactive
same,Potency,[10],inactive
COCCOCCOCCOCCO,Potency,[1],inactive
same,Potency,[2],inactive
same,outcome,[3],inactive
same,outcome,[4],inactive
same,outcome,[5],inactive
same,outcome,[6],inactive
same,Potency,[7],inactive
same,Potency,[8],inactive
same,outcome,[9],inactive
same,Potency,[10],inactive
O=C1c2ccccc2C(=O)C1c1ccccc1,Potency,[1],inactive
same,Potency,[2],inactive
same,outcome,[3],inactive
same,outcome,[4],inactive
same,outcome,[5],inactive
same,outcome,[6],inactive
same,Potency,[7],inactive
same,Potency,[8],inactive
same,outcome,[9],inactive
same,Potency,[10],inactive
CC(=O)CCCCn1c(=O)c2c(ncn2C)n(C)c1=O,Potency,[1],inactive
same,Potency,[2],inactive
same,outcome,[3],inactive
same,outcome,[4],inactive
same,outcome,[5],inactive
same,outcome,[6],inactive
same,Potency,[7],inactive
same,Potency,[8],inactive
same,outcome,[9],inactive
same,Potency,[10],inactive
CN(C)c1ccc(C=O)cc1,Potency,[1],inactive
same,Potency,[2],inactive
same,outcome,[3],inactive
same,outcome,[4],inactive
same,outcome,[5],inactive
same,outcome,[6],inactive
same,Potency,[7],54.5 µM (active)
same,Potency,[8],inactive
same,outcome,[9],inactive
same,Potency,[10],inactive
O=C(O)c1cc(Cl)cc([N+](=O)[O-])c1Cl,Potency,[1],inactive
same,Potency,[2],inactive
same,outcome,[3],inactive
same,outcome,[4],inactive
same,outcome,[5],inactive
same,outcome,[6],inactive
same,Potency,[7],inactive
same,Potency,[8],inactive
same,outcome,[9],inactive
same,Potency,[10],inactive
O=C(OCC(COC(=O)c1cccnc1)(COC(=O)c1cccnc1)COC(=O)c1cccnc1)c1cccnc1,Potency,[1],inactive
same,Potency,[2],inactive
same,outcome,[3],inactive
same,outcome,[4],inactive
same,outcome,[5],inactive
same,outcome,[6],inactive
same,Potency,[7],inactive
same,Potency,[8],inactive
same,outcome,[9],inactive
same,Potency,[10],inactive
CCC(CC)CO,Potency,[1],inactive
same,Potency,[2],inactive
same,outcome,[3],inactive
same,outcome,[4],inactive
same,outcome,[5],inactive
same,outcome,[6],inactive
same,Potency,[7],inactive
same,Potency,[8],inactive
same,outcome,[9],inactive
same,Potency,[10],inactive
CO[C@@H]1[C@@H](OC(N)=O)[C@@H](O)[C@H](Oc2ccc3c(O)c(NC(=O)c4ccc(O)c(CC=C(C)C)c4)c(=O)oc3c2C)OC1(C)C,Potency,[1],inactive
same,Potency,[2],inactive
same,outcome,[3],inactive
same,outcome,[4],inactive
same,outcome,[5],inactive
same,outcome,[6],inactive
same,Potency,[7],inactive
same,Potency,[8],inactive
same,outcome,[9],inactive
same,Potency,[10],inactive
O=C(CCNNC(=O)c1ccncc1)NCc1ccccc1,Potency,[1],inactive
same,Potency,[2],inactive
same,outcome,[3],inactive
same,outcome,[4],inactive
same,outcome,[5],inactive
same,outcome,[6],inactive
same,Potency,[7],inactive
same,Potency,[8],inactive
same,outcome,[9],inactive
same,Potency,[10],inactive
CCCCCCCCSCC,Potency,[1],inactive
same,Potency,[2],inactive
same,outcome,[3],inactive
same,outcome,[4],inactive
same,outcome,[5],inactive
same,outcome,[6],inactive
same,Potency,[7],inactive
same,Potency,[8],inactive
same,outcome,[9],inactive
same,Potency,[10],inactive
CC(=O)NCc1c(I)c(NC(C)=O)c(I)c(C(=O)O)c1I,Potency,[1],inactive
same,Potency,[2],inactive
same,outcome,[3],inactive
same,outcome,[4],inactive
same,outcome,[5],inactive
same,outcome,[6],inactive
same,Potency,[7],13.3 µM (active)
same,Potency,[8],inactive
same,outcome,[9],inactive
same,Potency,[10],inactive
CC(=O)/C=C/C1C(C)=CCC(C)C1(C)C (stereo not drawn),Potency,[1],inactive
same,Potency,[2],inactive
same,outcome,[3],inactive
same,outcome,[4],inactive
same,outcome,[5],inactive
same,outcome,[6],inactive
same,Potency,[7],inactive
same,Potency,[8],inactive
same,outcome,[9],inactive
same,Potency,[10],inactive
C=C(C)C1CCC(C)(O)CC1 (stereo not drawn),Potency,[1],inactive
same,Potency,[2],inactive
same,outcome,[3],inactive
same,outcome,[4],inactive
same,outcome,[5],inactive
same,outcome,[6],inactive
same,Potency,[7],inactive
same,Potency,[8],inactive
same,outcome,[9],inactive
same,Potency,[10],inactive
O=S(O)(O)=S,"activity change, negative = cytotoxic",[1],0% [at 8.44 µM]
same,"activity, negative = inhibition",[2],-1.88% [at 8.44 µM]
same,activation,[3],-0.901% [at 8.08 µM]
same,"activity, negative = inhibition",[4],6.18% [at 6.71 µM]
same,"activity, negative = cytotoxicity",[5],-12.1% [at 6.72 µM]
same,activation,[6],-2.02% [at 6.71 µM]
same,activation,[7],6.37% [at 8.47 µM]
same,"activity change, negative = inhibition",[8],-6.18% [at 8.47 µM]
same,"activity change, negative = cytotoxicity",[9],-1.7% [at 8.47 µM]
same,"activity, negative = inhibition",[10],5.06% [at 8.47 µM]
NNc1nnc(NN)c2ccccc12,Potency,[1],inactive
same,Potency,[2],inactive
same,outcome,[3],inactive
same,outcome,[4],inactive
same,outcome,[5],inactive
same,outcome,[6],inactive
same,Potency,[7],inactive
same,Potency,[8],inactive
same,outcome,[9],inactive
same,Potency,[10],inactive
CC(CC=O)CCCC(C)(C)O (stereo not drawn),Potency,[1],inactive
same,Potency,[2],inactive
same,outcome,[3],inactive
same,outcome,[4],inactive
same,outcome,[5],inactive
same,outcome,[6],inactive
same,Potency,[7],inactive
same,Potency,[8],inactive
same,outcome,[9],inactive
same,Potency,[10],inactive
CCN1CCc2nc(N)oc2CC1,Potency,[1],inactive
same,Potency,[2],inactive
same,outcome,[3],inactive
same,outcome,[5],inactive
same,outcome,[6],inactive
same,Potency,[7],inactive
same,Potency,[8],inactive
same,outcome,[9],inactive
same,Potency,[10],inactive
On1nnc2ccccc21,Potency,[1],inactive
same,Potency,[2],inactive
same,outcome,[3],inactive
same,outcome,[4],inactive
same,outcome,[6],inactive
same,Potency,[7],inactive
same,Potency,[8],inactive
same,outcome,[9],inactive
same,Potency,[10],inactive
